Screens as filed in PubChem BioAssay.
AID504770 – growth inhibitors of E. coli YBA685 in a screen for V. cholerae RctB (chromosome II replication) inhibitors; E. coli YBA685 rctB-dependent plasmid, OD600 growth, 3 h; hits give low values; z-score (no concentration beside the values); 130,000 compounds, 0.27% hits; AID 504770; in the data active = z-score below about -2, passing the limit was not always enough
MbtI inh – inhibitors of Mycobacterium tuberculosis siderophore enzyme MbtI. P9WFX0. purified MbtI enzyme, fluorescence intensity read-out. inhibition, % (concentration not given with the values). 100,000 compounds, 0.89% hits; in the data active = inhibition mostly above about 56%, no sharp cut-off; inactive = mostly below about 77%
PV pol inh – inhibitors of poliovirus RNA polymerase binding and polymerization | poliovirus polymerase elongation, fluorescence polarization; hits give low values | % elongation, % (compound at 16.7 µg/mL) | 150,000 compounds, 0.66% hits; in the data active = % elongation below about 90%
MenB inh – blocks the Mycobacterium tuberculosis MenB enzyme | inhibition, % (no concentration beside the values) | P9WNP5 | MenB enzyme assay, absorbance read-out | AID 540299 | 100,000 compounds, 0.43% hits; in the data active = inhibition above about 21%, passing the limit was not always enough
Target sequence (P9WNP5 whole entry, looked up): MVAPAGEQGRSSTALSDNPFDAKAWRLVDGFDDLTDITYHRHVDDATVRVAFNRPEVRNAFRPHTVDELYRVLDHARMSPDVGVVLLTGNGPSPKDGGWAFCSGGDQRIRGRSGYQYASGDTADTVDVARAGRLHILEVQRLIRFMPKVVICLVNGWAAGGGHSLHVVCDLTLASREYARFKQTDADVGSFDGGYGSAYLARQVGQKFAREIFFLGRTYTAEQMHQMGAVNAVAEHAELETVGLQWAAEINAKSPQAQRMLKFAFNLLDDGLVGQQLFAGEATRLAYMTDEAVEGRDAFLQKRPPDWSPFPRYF
Of the large screens only hits and unclear results are named; the others gave an inactive call. An excerpt weighted towards active compounds, which were near 1.4% of everything screened.

CCCN(CCC)C(=O)Nc1cn(CC(C)C)c(=O)c2ccccc12	none
Nn1c(CCC2CCCCC2)n[nH]c1=S	MbtI inh 86, PV pol inh 81
O=c1c2ccccc2n2c(-c3ccc(F)c(F)c3)nnc2n1CCc1ccccc1	none (no result: AID504770, MbtI inh, MenB inh)
O=C(Nc1nc(-c2cc3ccccc3oc2=O)cs1)C1CC1	none (no result: MbtI inh, PV pol inh, MenB inh)
CC(C)c1ccc(C2C(C#N)=C(N)SC(N)=C2C#N)cc1	none (no result: MbtI inh)
CC(C)N(C(=O)CSc1n[nH]c(-c2cccs2)n1)C(C)C	AID504770 -4
Cn1c(=O)c2cn(-c3ccccc3)cc2n(C)c1=O	none (no result: MbtI inh, PV pol inh, MenB inh)
CC1(C)CC(=O)C/C(=N/Nc2nc3ccccc3o2)C1	none
CCCOC(=O)c1cccc(NC(=O)OCC)c1	none (no result: PV pol inh, MenB inh)
CCO/C=C1\C(=O)N(c2ccccc2)C(=O)c2ccccc21	PV pol inh 80.0 (no result: MenB inh)
CNCC(=O)N1CCN(C)CC1	none
Cc1ccc(-c2nc(N)s[n+]2-c2ccccc2)cc1	AID504770 -2.35 (no result: MbtI inh, PV pol inh, MenB inh)
C=CCn1cn[nH]c1=S	MbtI inh 61.4
O=C1N=c2ccccc2=C1c1sc(N2CCCCC2)nc1O	PV pol inh 58.0
O=C(O)c1ccccc1-c1ccc(-c2cc(C(=O)O)c3cc(F)ccc3n2)o1	AID504770 -2.7
CC(C)Cn1cc(NC(=O)Nc2cccc(C(F)(F)F)c2)c2ccccc2c1=O	PV pol inh 70.0 (no result: AID504770, MbtI inh, MenB inh)
CCOc1ccccc1NC(=O)/C=C/C(N)=O	none (no result: MbtI inh, PV pol inh, MenB inh)
COc1cc2c(cc1OC)CN(CN1C(=O)CC3(CCCC3)C1=O)CC2	none
NCCNCC1COC2(CCCCCCCCCCC2)O1 (stereo not drawn)	AID504770 -2.9
CC(CCc1ccccc1)NC(=O)c1ccc(=O)[nH]c1 (stereo not drawn)	none (no result: MenB inh)
CCOC(=O)CNc1ncnc2scc(-c3ccccc3)c12	none (no result: MbtI inh, PV pol inh, MenB inh)
C=CCn1c(SCC(=O)Nc2ccc(C)cc2)nc2sc3c(c2c1=O)CCCC3	none
O=C(O)CCC(=O)Nc1cccc2ccccc12	none (no result: MbtI inh, PV pol inh, MenB inh)
O=C(/C=c1/[nH]c(=O)/c(=C/c2cccc(C(F)(F)F)c2)s1)c1ccco1	none
Clc1cc2c(cc1Cl)Nc1cc(Cl)c(Cl)cc1N2	MbtI inh 95
Cc1ccc2ccc(C(Nc3ccccn3)c3ccc4c(c3)OCO4)c(O)c2n1 (stereo not drawn)	none (no result: MbtI inh, PV pol inh, MenB inh)
C#CCSc1n[nH]c(-c2ccccc2)n1	MbtI inh 83
NCc1ccc(C(=O)O)o1	none
CCOC(=O)c1c(-c2ccc(C)cc2)csc1NC(=O)c1cc(-c2ccc(C)c(F)c2)on1	none (no result: AID504770, MbtI inh, MenB inh)
Brc1ccc(-c2nnc(CSc3nnc(-c4ccco4)n3C3CCCCC3)o2)cc1	none
CC(=O)Nc1nc2ccccc2nc1Cl	none (no result: MenB inh)
COC(=O)c1ccc(O)c(C(=O)OC)c1	PV pol inh 0.0
CCOC(=O)c1c(NC(=O)c2ccccc2C)sc2c1CCCC2	PV pol inh 84 (no result: AID504770, MbtI inh, MenB inh)
O=C(O)C(CO)c1ccccc1 (stereo not drawn)	MenB inh 26.2
O=C1C=CC(=O)N1CC1CCCO1 (stereo not drawn)	MbtI inh 62 (no result: MenB inh)
CC1=NOC(=O)/C1=C/c1ccc(O)cc1	MbtI inh 92
O=S1(=O)C=C(SCCN2CCOCC2)c2ccccc21	AID504770 -3.4
Oc1c(/C=N/n2cnnc2)sc2ccccc12	MbtI inh 71
CCOC(=O)C1CCN(c2c(C(=O)c3ccc(C)cc3)cnc3ccc(F)cc23)CC1	PV pol inh 80.0 (no result: AID504770, MbtI inh, MenB inh)
COc1cccc(C2=C(C(C)=O)Sc3nncn3N2C(C)=O)c1	PV pol inh 87 (no result: AID504770, MbtI inh, MenB inh)
O=C(CCSc1nnc2sc3ccccc3n12)Nc1cccnc1	none
C=C1c2cccc(O)c2C(O)=C2C(=O)C3(O)C(O)=C(C(N)=O)C(=O)C(N(C)C)C3C(O)C12 (stereo not drawn)	AID504770 -6.9
Cc1ccc(Cc2c[nH]c(=S)s2)cc1	MbtI inh 89.8
COc1ccc(/C(C#N)=C/c2c(Cl)cccc2Cl)cc1	none (no result: MbtI inh, PV pol inh, MenB inh)
S=c1[nH]nc(SCc2cccs2)s1	MbtI inh 102.2
CCOC(=O)c1ccc(-n2cnnn2)cc1	none
S=C=NCCc1ccccc1	MbtI inh 65.0, PV pol inh 89.0
COc1ccc(Br)cc1/C=N/c1ncn[nH]1	none
COc1cc(Cl)ccc1N=NN1CCOCC1	AID504770 -3.9 (no result: MbtI inh, PV pol inh, MenB inh)
Clc1cc2c(c(C[n+]3ccccc3)c1)OCOC2	none
FC(F)(F)c1ccccc1NNC(=S)NCCN1CCOCC1	MbtI inh 71
